Measured values reported in the supplement of paper PMC10849652.
Targets with a hit are over-represented here; the source holds about 8,800 in all. About 0.5% of all pairs of compound and target were hits. Unmarked numbers belong to inactive results.

How the values were obtained:
Assay in all cases: log2 fold change, soluble protein after heating vs DMSO (PISA); higher = thermal stabilisation; K562 lysate, 10 uM; active = over 0.2 and 3.5 SD of the protein, either way, in both replicates (recomputed)
nilotinib = compound: Cc1cn(-c2cc(NC(=O)c3ccc(C)c(Nc4nccc(-c5cccnc5)n4)c3)cc(C(F)(F)F)c2)cn1 [nilotinib]
Procedure, shortened: (§1)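 Thermal stability, expressed as log-two fold change relative to solvent controls, is given from duplicates. Crude K562 extract in PBS pH 7.4 with 1 mM MgCl2, at 1 mg/mL protein, was treated with 10 μM compound for 30 min and heated in aliquots for 3 min across 48°C-58°C. After pooling, adjustment to 0.5% NP-40 at 4°C and centrifugation at 21,000xg for 90 min, supernatant protein was measured by TMTpro 16plex LC-MS/MS with channel sums equalised.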

[1] = compound: Cc1nc(Nc2n[nH]c3c2CN(C(=O)N[C@H](CN(C)C)c2ccccc2)C3(C)C)c2sccc2n1
Procedure, shortened: as §1

dasatinib = compound: Cc1nc(Nc2ncc(C(=O)Nc3c(C)cccc3Cl)s2)cc(N2CCN(CCO)CC2)n1 [dasatinib]
Procedure, shortened: as §1

[2] = compound: Cc1ncc(-c2ccnc(Nc3ccc(S(C)(=O)=O)cc3)n2)n1C(C)C
Procedure, shortened: as §1

[3] = compound: Cn1cc(-c2ccc3c(c2)CCN3C(=O)Cc2cccc(C(F)(F)F)c2)c2c(N)ncnc21
Procedure, shortened: as §1

quisinostat = compound: Cn1cc(CNCC2CCN(c3ncc(C(=O)NO)cn3)CC2)c2ccccc21 [quisinostat]
Procedure, shortened: as §1

tipifarnib = compound: Cn1cncc1[C@@](N)(c1ccc(Cl)cc1)c1ccc2c(c1)c(-c1cccc(Cl)c1)cc(=O)n2C [tipifarnib]
Procedure, shortened: as §1

[4] = compound: NC(=O)Nc1cc(-c2cccc(F)c2)sc1C(=O)N[C@H]1CCCNC1
Procedure, shortened: as §1

[5] = compound: NC(=O)c1cnc(N[C@@H]2CCCC[C@@H]2N)nc1Nc1cccc(-n2nccn2)c1
Procedure, shortened: as §1

[6] = compound: NC1(c2ccc(-c3nc4ccn5c(=O)[nH]nc5c4cc3-c3ccccc3)cc2)CCC1
Procedure, shortened: as §1

Sequence of UniProt Q16659 (Q16659 whole entry, looked up): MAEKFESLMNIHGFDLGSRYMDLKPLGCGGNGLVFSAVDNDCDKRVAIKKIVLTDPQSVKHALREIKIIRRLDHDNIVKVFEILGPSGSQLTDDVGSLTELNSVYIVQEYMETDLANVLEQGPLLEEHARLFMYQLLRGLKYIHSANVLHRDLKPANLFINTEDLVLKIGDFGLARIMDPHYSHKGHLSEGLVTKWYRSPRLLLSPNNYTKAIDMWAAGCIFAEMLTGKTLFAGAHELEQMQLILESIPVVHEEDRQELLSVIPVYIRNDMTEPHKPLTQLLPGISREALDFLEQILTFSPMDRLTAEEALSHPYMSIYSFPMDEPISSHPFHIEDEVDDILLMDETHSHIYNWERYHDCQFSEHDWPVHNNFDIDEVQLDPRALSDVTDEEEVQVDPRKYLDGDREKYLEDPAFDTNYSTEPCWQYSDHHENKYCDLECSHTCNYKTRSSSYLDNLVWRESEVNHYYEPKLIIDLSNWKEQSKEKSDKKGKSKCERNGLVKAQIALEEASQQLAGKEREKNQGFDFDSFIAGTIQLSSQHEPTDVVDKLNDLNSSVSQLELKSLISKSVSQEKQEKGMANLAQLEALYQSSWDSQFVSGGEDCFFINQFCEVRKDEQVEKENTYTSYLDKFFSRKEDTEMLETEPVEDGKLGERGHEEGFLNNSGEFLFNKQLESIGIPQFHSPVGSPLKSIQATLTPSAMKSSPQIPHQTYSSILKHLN
Sequence of UniProt Q13601 (Q13601 whole entry, looked up): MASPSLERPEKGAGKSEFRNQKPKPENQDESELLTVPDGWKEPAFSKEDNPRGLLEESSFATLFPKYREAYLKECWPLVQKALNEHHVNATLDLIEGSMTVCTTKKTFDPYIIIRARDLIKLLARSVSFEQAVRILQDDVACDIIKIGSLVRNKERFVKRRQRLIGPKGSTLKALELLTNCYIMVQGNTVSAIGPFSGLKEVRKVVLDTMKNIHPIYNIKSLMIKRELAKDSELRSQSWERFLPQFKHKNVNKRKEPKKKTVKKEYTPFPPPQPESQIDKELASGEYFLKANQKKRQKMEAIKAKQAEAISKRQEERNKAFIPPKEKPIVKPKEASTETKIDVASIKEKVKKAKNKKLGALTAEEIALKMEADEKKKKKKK
Sequence of UniProt P34949 (P34949 whole entry, looked up): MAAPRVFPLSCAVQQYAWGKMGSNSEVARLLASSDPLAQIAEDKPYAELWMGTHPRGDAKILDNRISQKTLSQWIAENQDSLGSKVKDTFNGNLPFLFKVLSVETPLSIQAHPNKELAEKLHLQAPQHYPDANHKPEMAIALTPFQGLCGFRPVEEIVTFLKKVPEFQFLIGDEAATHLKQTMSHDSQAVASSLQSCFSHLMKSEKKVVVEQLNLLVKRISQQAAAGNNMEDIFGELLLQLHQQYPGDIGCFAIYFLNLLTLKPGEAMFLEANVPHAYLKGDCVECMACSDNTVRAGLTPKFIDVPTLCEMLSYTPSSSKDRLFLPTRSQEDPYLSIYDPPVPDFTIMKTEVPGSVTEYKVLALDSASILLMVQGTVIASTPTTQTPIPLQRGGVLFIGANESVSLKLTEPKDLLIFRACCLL
Sequence of UniProt Q9Y2E5 (Q9Y2E5 whole entry, looked up): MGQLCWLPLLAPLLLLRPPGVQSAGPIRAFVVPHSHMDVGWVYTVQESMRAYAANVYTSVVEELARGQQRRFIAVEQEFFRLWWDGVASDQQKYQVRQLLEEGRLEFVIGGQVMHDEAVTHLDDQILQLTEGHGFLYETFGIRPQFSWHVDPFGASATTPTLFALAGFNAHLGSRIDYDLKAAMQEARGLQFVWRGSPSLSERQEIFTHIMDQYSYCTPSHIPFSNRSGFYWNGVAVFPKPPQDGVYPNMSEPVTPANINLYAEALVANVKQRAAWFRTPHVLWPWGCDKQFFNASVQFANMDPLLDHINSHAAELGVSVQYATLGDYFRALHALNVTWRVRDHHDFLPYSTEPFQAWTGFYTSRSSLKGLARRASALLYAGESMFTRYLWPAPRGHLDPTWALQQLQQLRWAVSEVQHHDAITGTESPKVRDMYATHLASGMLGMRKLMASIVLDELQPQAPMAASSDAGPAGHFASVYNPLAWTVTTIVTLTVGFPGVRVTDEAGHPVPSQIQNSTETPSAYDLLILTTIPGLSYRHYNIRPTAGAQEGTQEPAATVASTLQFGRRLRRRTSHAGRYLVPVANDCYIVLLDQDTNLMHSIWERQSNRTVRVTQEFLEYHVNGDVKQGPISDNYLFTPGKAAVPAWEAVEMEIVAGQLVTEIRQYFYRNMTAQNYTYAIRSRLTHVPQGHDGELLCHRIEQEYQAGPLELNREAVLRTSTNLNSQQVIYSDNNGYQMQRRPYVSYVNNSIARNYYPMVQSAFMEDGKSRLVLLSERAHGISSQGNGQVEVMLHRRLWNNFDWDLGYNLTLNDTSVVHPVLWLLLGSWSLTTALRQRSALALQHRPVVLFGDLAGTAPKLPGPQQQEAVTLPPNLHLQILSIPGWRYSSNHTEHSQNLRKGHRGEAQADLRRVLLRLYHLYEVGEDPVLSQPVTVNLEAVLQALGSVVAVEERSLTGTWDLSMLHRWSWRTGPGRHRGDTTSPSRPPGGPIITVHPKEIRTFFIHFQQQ
Sequence of UniProt Q9NVC6 (Q9NVC6 whole entry, looked up): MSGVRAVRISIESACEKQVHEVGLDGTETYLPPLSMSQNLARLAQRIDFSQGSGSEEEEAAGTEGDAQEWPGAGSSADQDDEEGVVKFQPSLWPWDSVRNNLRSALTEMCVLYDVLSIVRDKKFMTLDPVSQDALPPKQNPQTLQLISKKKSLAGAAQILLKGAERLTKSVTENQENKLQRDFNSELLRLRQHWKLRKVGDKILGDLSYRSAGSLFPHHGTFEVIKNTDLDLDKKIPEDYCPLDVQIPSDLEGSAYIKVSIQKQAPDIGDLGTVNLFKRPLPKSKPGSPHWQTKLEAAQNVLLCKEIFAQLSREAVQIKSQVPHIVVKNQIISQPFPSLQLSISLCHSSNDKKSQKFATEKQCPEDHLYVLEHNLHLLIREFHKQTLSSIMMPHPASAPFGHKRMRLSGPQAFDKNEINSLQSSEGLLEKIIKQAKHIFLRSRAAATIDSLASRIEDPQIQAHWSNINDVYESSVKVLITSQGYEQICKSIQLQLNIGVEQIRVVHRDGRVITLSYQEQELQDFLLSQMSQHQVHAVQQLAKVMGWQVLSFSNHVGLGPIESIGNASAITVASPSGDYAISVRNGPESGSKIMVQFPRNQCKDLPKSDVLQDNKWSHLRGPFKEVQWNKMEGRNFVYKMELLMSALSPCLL
Sequence of UniProt O14733 (O14733 whole entry, looked up): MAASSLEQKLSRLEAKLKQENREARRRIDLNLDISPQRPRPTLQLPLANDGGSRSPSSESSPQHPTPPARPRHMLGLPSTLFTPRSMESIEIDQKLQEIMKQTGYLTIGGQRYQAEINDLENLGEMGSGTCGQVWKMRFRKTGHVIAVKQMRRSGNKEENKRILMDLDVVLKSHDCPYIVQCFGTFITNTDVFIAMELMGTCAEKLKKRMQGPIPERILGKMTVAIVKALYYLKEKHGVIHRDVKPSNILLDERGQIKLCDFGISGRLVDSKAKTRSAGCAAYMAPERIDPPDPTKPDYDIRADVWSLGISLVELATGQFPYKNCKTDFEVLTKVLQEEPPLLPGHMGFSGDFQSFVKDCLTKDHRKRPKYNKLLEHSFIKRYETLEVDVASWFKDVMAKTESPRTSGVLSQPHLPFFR
Sequence of UniProt Q08380 (Q08380 whole entry, looked up): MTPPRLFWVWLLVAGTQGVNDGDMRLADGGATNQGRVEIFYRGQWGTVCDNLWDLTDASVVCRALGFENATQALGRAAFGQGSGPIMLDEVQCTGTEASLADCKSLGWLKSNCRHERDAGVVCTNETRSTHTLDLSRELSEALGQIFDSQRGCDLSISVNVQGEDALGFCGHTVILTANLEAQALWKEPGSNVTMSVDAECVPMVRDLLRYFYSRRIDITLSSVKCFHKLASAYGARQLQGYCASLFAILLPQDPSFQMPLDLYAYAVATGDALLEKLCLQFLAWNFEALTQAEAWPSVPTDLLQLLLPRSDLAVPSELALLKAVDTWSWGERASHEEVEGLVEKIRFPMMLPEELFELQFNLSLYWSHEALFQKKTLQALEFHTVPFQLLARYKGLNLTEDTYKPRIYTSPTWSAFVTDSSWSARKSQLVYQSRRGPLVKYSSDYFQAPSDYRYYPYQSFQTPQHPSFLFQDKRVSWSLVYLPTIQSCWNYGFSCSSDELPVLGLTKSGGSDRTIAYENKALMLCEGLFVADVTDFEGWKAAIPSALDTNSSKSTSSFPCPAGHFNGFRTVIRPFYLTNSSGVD
Sequence of UniProt Q14657 (Q14657 whole entry, looked up): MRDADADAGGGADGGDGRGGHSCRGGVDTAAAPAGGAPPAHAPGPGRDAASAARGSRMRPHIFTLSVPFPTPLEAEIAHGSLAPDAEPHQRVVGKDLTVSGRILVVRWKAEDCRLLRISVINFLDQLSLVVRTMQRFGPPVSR
Sequence of UniProt P07948 (P07948 whole entry, looked up): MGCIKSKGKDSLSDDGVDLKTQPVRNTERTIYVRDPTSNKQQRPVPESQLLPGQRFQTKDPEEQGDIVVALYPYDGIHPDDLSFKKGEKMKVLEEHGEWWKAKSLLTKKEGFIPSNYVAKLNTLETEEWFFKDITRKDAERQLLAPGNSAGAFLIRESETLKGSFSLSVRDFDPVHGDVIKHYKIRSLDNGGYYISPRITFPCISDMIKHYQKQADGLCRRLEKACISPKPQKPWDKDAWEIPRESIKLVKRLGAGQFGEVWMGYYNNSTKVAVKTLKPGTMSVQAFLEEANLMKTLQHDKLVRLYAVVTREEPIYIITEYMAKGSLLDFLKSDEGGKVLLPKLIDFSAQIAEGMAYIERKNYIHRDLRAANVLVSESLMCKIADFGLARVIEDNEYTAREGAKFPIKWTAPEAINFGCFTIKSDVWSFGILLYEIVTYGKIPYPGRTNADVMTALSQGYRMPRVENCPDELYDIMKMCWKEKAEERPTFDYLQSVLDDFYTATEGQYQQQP

Target | log2 fold change (nilotinib) | log2 fold change [1] | log2 fold change (dasatinib) | log2 fold change [2] | log2 fold change [3] | log2 fold change (quisinostat) | log2 fold change (tipifarnib) | log2 fold change [4] | log2 fold change [5] | log2 fold change [6]
LYN (UniProt P07948) | 0.158 | 0.218 | 0.457 | -0.026 | 0.095 | -0.125 | -0.154 | 0.842 (active) | 0.084 | -0.037
MCUB (UniProt Q9NWR8) | -0.142 | 0.119 | 0.075 | -0.12 | 0.122 | -0.262 | -0.112 | 0.143 | -0.008 | -0.014
MOSPD2 (UniProt Q8NHP6) | 0.054 | -0.146 | 0.006 | -0.009 | 0.015 | -0.096 | 0.089 | -0.034 | -0.043 | -0.026
MRPL19 (UniProt P49406) | 0.001 | -0.015 | -0.039 | -0.004 | 0.005 | -0.055 | 0.033 | 0.024 | -0.018 | -0.044
LRWD1 (UniProt Q9UFC0) | 0.026 | -0.05 | -0.055 | 0.017 | 0.02 | -0.132 | 0.007 | 0.053 | 0.017 | -0.033
MBLAC2 (UniProt Q68D91) | 0.028 | -0.076 | -0.003 | -0.126 | 0.059 | 0.026 | 0.08 | 0 | -0.005 | 0.005
MAPK6 (UniProt Q16659) | -0.065 | 0.085 | 0.032 | 0.05 | 0.039 | -0.003 | -0.081 | 0.055 | 0.017 | -0.028
KRR1 (UniProt Q13601) | -0.057 | 0.058 | -0.014 | 0.006 | 0.012 | -0.336 (active) | -0.039 | 0.018 | 0.022 | -0.08
LAGE3 (UniProt Q14657) | -0.065 | 0.186 | 0.006 | -0.055 | 0.021 | -0.03 | 0.1 | 0.013 | 0.017 | 0.084
MED16 (UniProt Q9Y2X0) | -0.019 | 0.01 | -0.026 | 0.023 | -0.016 | -0.01 | 0.008 | -0.013 | 0.023 | -0.047
LIMK1 (UniProt P53667) | -0.315 | 0.008 | 0.4 | 0.031 | 0.146 | -0.145 | 0.102 | 0.126 | 0.118 | 
MBD2 (UniProt Q9UBB5) | 0.012 | 0.007 | -0.039 | 0 | 0.069 | -0.014 | -0.011 | -0.009 | -0.003 | 0.024
LSS (UniProt P48449) | 0.042 | 0.001 | 0.016 | -0.025 | 0.047 | -0.022 | -0.065 | 0.003 | 0.083 | 0.092
MRPL46 (UniProt Q9H2W6) | -0.036 | 0.039 | 0.016 | 0.064 | 0.03 | -0.034 | 0.05 | 0.03 | -0.023 | 0.035
MLXIP (UniProt Q9HAP2) | 0.09 | 0.003 | -0.068 | 0.003 | 0.02 | -0.04 | 0 | 0.082 | -0.01 | -0.028
MRPL12 (UniProt P52815) | 0.032 | -0.01 | 0.034 | 0.099 | -0.013 | 0.084 | 0.031 | -0.023 | -0.022 | -0.006
MCCC1 (UniProt Q96RQ3) | -0.025 | 0.002 | -0.103 | 0.027 | 0.008 | -0.049 | 0.031 | 0.035 | 0.008 | -0.045
LARP4B (UniProt Q92615) | -0.05 | 0.03 | -0.053 | -0.02 | 0.012 | -0.026 | 0 | 0.026 | -0.001 | 0.008
MED25 isoform 3 (UniProt Q71SY5) | 0.132 | 0.026 | -0.039 | 0.097 | -0.017 | -0.008 | -0.024 | 0.029 | -0.013 | -0.073
LUZP1 (UniProt Q86V48) | 0.013 | -0.046 | -0.004 | -0.02 | 0.062 | -0.03 | -0.005 | 0.109 | 0.01 | 0.027
LGALS3BP (UniProt Q08380) | -0.056 | 0.06 | 0.339 | -0.043 | -0.128 | -0.007 | -0.123 | 0.111 | 0.125 | 0.137
MORF4L1 isoform 2 (UniProt Q9UBU8) | 0.037 | 0.069 | -0.013 | -0.009 | 0 | 0 | -0.009 | -0.007 | -0.008 | -0.018
METTL2A (UniProt Q96IZ6) | -0.012 | 0.022 | 0.044 | -0.014 | 0.03 | -0.042 | 0.01 | 0.057 | -0.029 | 0.005
MINK1 (UniProt Q8N4C8) | -0.227 | -0.206 | -0.077 | 0.199 | -0.016 | -0.062 | 0.289 | 0.782 (active) | -0.023 | 0.02
MAP2K7 isoform 4 (UniProt O14733) | 0.017 | -0.101 | -0.093 | 0 | 0.22 | 0.001 | -0.024 | 0.033 | 0.001 | 0.002
MORC2 (UniProt Q9Y6X9) | -0.012 | -0.02 | -0.046 | 0.006 | 0.051 | -0.05 | 0.024 | 0.049 | 0.028 | -0.001
MPI (UniProt P34949) | 0.002 | -0.02 | -0.035 | 0.019 | -0.022 | -0.025 | 0.009 | 0.029 | 0.016 | -0.026
MAN2B2 (UniProt Q9Y2E5) | -0.039 | -0.173 | 0.051 | -0.004 | 0.011 | -0.033 | -0.041 | 0.04 | 0.038 | 0.033
MIPEP (UniProt Q99797) | 0.002 | 0.024 | 0.005 | -0.008 | 0.031 | 0.45 (active) | 0.033 | -0.016 | 0.01 | 0.054
MED17 (UniProt Q9NVC6) | -0.011 | 0.036 | -0.033 | -0.116 | -0.014 | -0.033 | -0.075 | 0.019 | 0.038 | 0.005
